# Assays:
# Experiment in all cases: DAPPL (digital affinity profiling via proximity ligation, sequencing); 10 mM Tris-HCl pH 7.5, 50 mM NaCl, 1 mM DTT, 4% glycerol, room temperature, 30 min; GST-TFs on glutathione beads, 16-mer random dsDNA library, 0.1% formaldehyde crosslink after washing; high values mean tight binding
# Details in all cases: protein: recombinant; tags: N-terminal GST; dsDNA, one strand shown
# FLI1 = molecular target: T1, FLI1 (Homo sapiens, UniProt Q01543 1-452)
# T1 sequence: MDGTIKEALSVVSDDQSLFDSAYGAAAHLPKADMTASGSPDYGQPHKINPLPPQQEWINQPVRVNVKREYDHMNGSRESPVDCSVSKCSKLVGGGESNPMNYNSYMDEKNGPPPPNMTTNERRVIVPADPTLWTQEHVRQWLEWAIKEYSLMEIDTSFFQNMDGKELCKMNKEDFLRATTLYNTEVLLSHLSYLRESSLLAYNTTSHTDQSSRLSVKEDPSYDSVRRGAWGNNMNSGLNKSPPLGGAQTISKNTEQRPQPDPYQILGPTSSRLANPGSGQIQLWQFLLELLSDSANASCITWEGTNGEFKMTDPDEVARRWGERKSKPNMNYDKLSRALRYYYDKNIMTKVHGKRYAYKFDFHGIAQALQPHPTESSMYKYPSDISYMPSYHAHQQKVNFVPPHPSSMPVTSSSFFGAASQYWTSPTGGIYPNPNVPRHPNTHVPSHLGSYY
# Procedure, shortened: (§1)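 Yeast served to express human transcription factors as GST fusions, which were then captured on glutathione beads and labelled with DNA barcodes. Pooled with a tag-only sample, they were incubated with 200 nmole of a 16-mer random double-stranded DNA library for 30 min at room temperature in Tris/NaCl/DTT/glycerol buffer, washed, crosslinked with 0.1% formaldehyde, ligated by proximity, amplified by PCR and sequenced. Dividing each hexamer's read frequency for a factor by its frequency for the tag-only sample gives the binding signal.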
# ELK1 = molecular target: T2, ELK1 (Homo sapiens, UniProt P19419 1-428)
# T2 sequence: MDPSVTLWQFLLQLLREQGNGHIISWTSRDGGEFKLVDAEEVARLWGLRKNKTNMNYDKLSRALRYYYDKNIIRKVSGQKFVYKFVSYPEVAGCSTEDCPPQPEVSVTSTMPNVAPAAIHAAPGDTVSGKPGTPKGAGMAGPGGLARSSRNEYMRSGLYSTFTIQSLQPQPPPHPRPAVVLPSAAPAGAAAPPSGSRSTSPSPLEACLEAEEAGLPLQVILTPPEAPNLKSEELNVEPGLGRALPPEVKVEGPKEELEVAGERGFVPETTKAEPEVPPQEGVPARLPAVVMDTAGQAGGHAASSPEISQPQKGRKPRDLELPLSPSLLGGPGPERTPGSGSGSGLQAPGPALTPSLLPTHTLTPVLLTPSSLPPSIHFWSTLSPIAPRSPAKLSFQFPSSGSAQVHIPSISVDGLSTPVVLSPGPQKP
# Procedure, shortened: as §1
# GABPA = molecular target: T3, GABPA (Homo sapiens, UniProt Q06546 1-454)
# T3 sequence: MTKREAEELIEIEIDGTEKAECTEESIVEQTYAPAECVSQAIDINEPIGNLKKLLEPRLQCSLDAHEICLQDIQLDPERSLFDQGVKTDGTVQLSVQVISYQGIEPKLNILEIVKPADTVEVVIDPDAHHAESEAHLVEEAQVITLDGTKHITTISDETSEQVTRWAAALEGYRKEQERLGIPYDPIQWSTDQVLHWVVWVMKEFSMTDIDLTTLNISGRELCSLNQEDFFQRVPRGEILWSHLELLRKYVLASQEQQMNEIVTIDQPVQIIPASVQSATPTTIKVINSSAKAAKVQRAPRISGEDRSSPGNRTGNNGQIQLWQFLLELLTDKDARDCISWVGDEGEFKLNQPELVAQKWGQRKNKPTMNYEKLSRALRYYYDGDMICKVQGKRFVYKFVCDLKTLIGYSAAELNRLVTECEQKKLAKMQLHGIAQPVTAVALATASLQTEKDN
# Procedure, shortened: as §1
# ERG = molecular target: T4, ERG (Homo sapiens, UniProt P11308 1-479)
# T4 sequence: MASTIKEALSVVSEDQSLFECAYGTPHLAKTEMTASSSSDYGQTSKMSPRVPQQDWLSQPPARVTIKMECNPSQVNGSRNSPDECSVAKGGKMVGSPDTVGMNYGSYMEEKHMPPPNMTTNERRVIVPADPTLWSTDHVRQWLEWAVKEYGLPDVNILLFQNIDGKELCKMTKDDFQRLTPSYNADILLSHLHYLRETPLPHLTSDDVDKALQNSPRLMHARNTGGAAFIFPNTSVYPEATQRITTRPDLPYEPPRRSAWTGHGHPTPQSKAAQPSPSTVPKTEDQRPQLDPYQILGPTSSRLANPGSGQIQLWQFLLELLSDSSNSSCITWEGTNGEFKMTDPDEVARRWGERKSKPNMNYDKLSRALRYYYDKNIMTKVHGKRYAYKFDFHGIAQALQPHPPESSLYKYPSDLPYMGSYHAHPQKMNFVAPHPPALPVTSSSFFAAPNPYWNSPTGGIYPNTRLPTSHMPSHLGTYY
# Procedure, shortened: as §1
# ELF1 = ELF1 (Homo sapiens, UniProt P32519 1-619)
# Chain of ELF1 (P32519 whole entry): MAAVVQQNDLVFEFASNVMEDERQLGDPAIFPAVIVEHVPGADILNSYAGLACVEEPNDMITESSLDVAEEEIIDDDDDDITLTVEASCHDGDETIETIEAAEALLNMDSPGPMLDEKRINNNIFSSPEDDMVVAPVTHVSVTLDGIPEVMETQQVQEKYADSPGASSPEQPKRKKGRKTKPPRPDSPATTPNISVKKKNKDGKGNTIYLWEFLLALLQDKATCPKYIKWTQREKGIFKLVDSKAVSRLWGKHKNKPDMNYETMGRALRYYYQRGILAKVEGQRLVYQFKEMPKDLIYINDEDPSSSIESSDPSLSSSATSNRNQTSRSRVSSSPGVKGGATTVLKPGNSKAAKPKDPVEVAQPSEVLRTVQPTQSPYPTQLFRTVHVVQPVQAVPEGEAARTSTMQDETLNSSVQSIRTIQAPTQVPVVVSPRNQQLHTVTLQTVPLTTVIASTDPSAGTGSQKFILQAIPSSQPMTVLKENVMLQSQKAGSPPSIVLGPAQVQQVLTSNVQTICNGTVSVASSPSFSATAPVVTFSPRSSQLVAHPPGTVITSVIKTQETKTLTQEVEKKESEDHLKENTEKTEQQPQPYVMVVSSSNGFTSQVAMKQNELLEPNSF
# Procedure, shortened: as §1
# EHF = molecular target: T5, EHF (Homo sapiens, UniProt Q9NZC4 1-300)
# T5 sequence: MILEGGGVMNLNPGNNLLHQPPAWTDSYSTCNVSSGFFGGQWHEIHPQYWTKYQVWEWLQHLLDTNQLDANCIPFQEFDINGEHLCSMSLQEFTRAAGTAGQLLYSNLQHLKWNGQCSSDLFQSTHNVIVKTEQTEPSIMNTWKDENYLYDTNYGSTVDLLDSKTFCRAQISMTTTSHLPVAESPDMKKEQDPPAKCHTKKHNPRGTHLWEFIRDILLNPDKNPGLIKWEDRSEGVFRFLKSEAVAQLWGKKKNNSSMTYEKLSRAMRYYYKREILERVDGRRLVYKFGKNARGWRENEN
# Procedure, shortened: as §1
# SPI1 = SPI1 (Homo sapiens, UniProt P17947 1-270)
# Procedure, shortened: as §1
# SPIB = SPIB (Homo sapiens, UniProt Q01892 1-262)
# Chain of SPIB (Q01892 whole entry): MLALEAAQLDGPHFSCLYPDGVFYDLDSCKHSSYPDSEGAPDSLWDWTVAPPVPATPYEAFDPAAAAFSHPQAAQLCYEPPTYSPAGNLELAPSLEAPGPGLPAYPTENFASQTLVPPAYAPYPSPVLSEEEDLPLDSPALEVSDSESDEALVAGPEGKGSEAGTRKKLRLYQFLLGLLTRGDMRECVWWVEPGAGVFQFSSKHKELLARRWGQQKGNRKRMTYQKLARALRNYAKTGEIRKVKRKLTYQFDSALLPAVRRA
# Procedure, shortened: as §1
# ELF4 = ELF4 (Homo sapiens, UniProt Q99607 1-663)
# Chain of ELF4 (Q99607 whole entry): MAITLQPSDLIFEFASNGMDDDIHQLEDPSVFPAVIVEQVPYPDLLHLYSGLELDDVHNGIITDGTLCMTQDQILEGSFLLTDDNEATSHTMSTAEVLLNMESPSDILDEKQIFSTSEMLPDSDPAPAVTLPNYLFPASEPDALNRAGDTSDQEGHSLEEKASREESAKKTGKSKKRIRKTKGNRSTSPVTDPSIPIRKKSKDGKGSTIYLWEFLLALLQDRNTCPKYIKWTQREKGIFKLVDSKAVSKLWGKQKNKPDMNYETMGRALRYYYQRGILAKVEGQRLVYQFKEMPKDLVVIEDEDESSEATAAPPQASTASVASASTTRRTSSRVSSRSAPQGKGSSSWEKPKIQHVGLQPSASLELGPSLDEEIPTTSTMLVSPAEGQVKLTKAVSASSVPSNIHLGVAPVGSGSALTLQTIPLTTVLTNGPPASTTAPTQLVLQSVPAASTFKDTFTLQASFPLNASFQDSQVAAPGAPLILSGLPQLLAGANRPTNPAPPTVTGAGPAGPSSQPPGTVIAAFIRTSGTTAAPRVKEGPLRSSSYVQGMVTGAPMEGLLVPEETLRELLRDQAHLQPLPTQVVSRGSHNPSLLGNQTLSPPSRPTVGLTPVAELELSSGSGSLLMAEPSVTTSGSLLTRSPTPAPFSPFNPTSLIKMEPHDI
# Procedure, shortened: as §1
# ELK4 = molecular target: T6, ELK4 (Homo sapiens, UniProt P28324-2 1-405)
# T6 sequence: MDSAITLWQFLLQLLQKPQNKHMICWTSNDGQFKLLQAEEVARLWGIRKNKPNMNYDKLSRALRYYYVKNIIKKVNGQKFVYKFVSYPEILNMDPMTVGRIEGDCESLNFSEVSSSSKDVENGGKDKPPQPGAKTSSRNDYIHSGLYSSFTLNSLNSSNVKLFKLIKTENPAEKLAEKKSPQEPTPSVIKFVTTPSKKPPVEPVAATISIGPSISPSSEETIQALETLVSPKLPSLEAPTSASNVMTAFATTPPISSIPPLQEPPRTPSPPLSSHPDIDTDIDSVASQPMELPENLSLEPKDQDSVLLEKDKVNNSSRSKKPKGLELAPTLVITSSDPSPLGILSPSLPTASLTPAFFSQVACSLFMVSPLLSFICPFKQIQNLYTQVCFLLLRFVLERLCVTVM
# Procedure, shortened: as §1
# ETV2 = molecular target: T7, ETV2 (Homo sapiens, UniProt O00321 1-342)
# T7 sequence: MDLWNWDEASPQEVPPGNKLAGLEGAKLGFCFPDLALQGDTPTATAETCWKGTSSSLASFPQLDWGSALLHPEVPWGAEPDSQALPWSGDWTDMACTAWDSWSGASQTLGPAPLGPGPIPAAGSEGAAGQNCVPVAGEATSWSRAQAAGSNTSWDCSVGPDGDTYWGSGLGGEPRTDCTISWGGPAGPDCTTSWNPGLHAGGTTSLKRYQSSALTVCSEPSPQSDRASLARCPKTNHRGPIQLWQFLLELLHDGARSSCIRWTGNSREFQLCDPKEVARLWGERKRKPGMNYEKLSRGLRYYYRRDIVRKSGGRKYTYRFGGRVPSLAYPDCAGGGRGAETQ
# Procedure, shortened: as §1
# ETV1 = ETV1 (Homo sapiens, UniProt P50549 1-477)
# Chain of ETV1 (P50549 whole entry): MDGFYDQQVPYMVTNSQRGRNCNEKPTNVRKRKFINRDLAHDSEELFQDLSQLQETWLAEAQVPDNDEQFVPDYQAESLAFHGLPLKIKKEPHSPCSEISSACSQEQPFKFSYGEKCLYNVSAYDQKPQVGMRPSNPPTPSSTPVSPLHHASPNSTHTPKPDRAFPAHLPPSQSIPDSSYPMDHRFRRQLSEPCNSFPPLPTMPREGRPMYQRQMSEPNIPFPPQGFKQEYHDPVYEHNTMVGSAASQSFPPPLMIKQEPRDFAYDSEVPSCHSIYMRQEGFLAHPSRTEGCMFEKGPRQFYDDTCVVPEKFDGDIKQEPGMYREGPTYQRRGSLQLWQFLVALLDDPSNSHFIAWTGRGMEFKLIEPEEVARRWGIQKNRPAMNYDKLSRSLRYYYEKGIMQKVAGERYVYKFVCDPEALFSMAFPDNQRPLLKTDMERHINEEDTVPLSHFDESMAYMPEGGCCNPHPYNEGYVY
# Procedure, shortened: as §1
# ERF = molecular target: T8, ERF (Homo sapiens, UniProt P50548 1-548)
# T8 sequence: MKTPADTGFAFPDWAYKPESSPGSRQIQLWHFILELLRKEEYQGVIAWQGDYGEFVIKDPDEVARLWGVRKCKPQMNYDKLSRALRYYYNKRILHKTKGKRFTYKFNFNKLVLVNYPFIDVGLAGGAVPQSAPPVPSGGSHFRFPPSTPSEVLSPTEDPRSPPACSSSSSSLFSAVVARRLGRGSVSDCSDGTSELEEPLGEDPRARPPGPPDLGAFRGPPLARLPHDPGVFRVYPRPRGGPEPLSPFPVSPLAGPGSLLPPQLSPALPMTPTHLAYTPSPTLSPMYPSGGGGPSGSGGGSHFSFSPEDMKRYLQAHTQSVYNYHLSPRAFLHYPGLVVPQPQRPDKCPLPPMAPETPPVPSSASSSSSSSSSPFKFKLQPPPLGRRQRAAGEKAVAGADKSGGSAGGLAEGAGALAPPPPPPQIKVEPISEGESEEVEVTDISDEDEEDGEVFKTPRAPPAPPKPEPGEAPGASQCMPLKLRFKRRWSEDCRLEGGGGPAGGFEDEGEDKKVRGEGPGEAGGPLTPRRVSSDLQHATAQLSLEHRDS
# Procedure, shortened: as §1
# ETV3L = molecular target: T9, ETV3L (Homo sapiens, UniProt Q6ZN32 1-361)
# T9 sequence: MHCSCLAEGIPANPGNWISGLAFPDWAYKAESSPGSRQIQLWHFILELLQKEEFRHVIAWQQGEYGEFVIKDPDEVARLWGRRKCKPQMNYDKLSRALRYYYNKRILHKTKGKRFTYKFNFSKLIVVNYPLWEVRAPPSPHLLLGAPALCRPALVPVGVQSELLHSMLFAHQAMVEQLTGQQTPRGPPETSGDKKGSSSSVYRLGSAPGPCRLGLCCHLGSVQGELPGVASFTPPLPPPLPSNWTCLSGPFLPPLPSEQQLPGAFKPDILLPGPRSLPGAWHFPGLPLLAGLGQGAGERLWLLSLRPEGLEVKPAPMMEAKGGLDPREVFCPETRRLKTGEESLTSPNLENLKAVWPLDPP
# Procedure, shortened: as §1
# ETV7 = molecular target: T10, ETV7 (Homo sapiens, UniProt Q9Y603 1-341)
# T10 sequence: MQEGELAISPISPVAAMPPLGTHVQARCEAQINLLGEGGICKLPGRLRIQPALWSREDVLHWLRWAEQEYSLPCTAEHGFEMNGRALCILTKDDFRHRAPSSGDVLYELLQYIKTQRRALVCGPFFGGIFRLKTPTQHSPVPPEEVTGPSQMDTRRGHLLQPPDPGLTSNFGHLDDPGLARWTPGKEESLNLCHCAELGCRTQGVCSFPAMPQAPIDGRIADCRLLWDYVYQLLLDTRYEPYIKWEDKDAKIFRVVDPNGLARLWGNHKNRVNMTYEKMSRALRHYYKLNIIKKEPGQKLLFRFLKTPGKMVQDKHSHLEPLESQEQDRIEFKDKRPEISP
# Procedure, shortened: as §1
# ETV3 = molecular target: T11, ETV3 (Homo sapiens, UniProt P41162-2 1-143)
# T11 sequence: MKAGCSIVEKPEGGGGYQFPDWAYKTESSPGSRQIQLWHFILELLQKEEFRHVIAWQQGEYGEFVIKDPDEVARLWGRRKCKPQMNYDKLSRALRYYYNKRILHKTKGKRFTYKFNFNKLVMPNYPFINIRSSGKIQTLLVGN
# Procedure, shortened: as §1
# ETV6 = ETV6 (Homo sapiens, UniProt P41212 1-452)
# Chain of ETV6 (P41212 whole entry): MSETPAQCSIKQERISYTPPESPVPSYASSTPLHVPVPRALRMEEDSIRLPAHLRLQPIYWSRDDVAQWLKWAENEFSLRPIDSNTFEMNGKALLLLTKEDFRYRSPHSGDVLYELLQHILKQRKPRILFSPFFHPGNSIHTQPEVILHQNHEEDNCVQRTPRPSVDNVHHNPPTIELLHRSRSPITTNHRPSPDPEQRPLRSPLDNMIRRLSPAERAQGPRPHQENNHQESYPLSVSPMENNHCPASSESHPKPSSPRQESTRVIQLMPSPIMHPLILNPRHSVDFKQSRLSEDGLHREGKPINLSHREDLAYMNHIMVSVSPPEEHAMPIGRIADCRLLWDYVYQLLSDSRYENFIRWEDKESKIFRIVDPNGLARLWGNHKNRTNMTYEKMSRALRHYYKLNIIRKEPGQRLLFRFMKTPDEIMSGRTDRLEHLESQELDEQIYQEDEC
# Procedure, shortened: as §1
sequence,measurement,setting,value
TCAGCT,binding signal,FLI1,"1.09 fold enrichment (6-mer frequency, TF over GST control)"
same,binding signal,ELK1,"1 fold enrichment (6-mer frequency, TF over GST control)"
same,binding signal,GABPA,"1.04 fold enrichment (6-mer frequency, TF over GST control)"
same,binding signal,ERG,"1.06 fold enrichment (6-mer frequency, TF over GST control)"
same,binding signal,ELF1,"1.12 fold enrichment (6-mer frequency, TF over GST control)"
same,binding signal,EHF,"1.11 fold enrichment (6-mer frequency, TF over GST control)"
same,binding signal,SPI1,"1.04 fold enrichment (6-mer frequency, TF over GST control)"
same,binding signal,SPIB,"1.09 fold enrichment (6-mer frequency, TF over GST control)"
same,binding signal,ELF4,"1.03 fold enrichment (6-mer frequency, TF over GST control)"
same,binding signal,ELK4,"1.14 fold enrichment (6-mer frequency, TF over GST control)"
same,binding signal,ETV2,"1.11 fold enrichment (6-mer frequency, TF over GST control)"
same,binding signal,ETV1,"1.14 fold enrichment (6-mer frequency, TF over GST control)"
same,binding signal,ERF,"1.09 fold enrichment (6-mer frequency, TF over GST control)"
same,binding signal,ETV3L,"1.09 fold enrichment (6-mer frequency, TF over GST control)"
same,binding signal,ETV7,"1.01 fold enrichment (6-mer frequency, TF over GST control)"
same,binding signal,ETV3,"1.05 fold enrichment (6-mer frequency, TF over GST control)"
same,binding signal,ETV6,"1.04 fold enrichment (6-mer frequency, TF over GST control)"

# Reference: article PMC7862700, “An all-to-all approach to the identification of sequence-specific readers for epigenetic DNA modifications on cytosine”
